Screening results (PubChem BioAssay)
A selection: hits, their analogues and other compounds. The true share with any hit is near 2.8%.
Env fusion inh: HIV envelope-mediated fusion inhibition; HeLa-JRFL Env/CEM21 cell fusion, luciferase; inhibition, % at 12.3 µM; 1.1% of 360,000 active; AID 651610;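 active means mean replicate inhibition score of at least 50 and every replicate individually at or above 50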;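 further: 0% = plate neutral controls and 100% = maraviroc near 300 nM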
NSD2 inh: inhibitors of human histone methyltransferase NSD2. O96028. NSD2 peptide methylation, AlphaScreen, 120 min. inhibition, % at 12.5 µM. 0.54% of 310,000 active. AID 743445; in the data active means inhibition above about 50%
Target sequence (O96028 whole entry, looked up): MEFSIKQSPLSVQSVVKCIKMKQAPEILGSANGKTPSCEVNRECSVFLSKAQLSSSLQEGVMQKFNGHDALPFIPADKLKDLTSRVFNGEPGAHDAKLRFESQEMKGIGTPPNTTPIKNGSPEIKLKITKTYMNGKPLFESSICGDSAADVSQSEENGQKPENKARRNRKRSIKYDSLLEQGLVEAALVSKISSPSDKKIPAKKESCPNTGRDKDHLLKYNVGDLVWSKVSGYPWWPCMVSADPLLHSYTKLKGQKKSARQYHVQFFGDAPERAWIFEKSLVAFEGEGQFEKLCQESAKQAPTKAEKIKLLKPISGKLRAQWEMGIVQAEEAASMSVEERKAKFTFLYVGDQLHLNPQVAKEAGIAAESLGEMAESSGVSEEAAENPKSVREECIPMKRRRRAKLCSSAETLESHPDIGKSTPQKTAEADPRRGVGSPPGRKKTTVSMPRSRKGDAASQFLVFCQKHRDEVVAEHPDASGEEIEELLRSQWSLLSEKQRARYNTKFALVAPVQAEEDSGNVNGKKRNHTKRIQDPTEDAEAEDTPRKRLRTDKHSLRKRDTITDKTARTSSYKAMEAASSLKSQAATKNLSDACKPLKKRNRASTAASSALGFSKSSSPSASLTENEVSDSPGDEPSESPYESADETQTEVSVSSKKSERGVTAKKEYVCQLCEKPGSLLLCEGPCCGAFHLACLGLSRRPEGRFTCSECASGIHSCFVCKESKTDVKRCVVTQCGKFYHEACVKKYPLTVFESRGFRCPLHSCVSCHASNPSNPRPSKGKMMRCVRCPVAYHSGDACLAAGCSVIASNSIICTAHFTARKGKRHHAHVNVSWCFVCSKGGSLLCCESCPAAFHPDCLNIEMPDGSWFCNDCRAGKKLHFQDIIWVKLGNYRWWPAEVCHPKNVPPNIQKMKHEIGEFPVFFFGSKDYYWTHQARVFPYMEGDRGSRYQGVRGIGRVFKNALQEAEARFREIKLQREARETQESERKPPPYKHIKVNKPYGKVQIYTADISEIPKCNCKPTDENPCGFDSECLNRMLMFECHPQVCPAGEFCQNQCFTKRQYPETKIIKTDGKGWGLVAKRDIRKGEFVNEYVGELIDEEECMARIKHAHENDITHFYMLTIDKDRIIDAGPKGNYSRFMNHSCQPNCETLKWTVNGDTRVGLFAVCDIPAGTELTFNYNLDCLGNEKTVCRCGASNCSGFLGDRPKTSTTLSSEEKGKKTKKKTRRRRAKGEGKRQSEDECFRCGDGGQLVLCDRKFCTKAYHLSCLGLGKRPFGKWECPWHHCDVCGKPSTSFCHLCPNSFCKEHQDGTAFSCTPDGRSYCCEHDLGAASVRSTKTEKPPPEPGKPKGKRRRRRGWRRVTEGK
Glyco luc inh: N-linked glycosylation inhibition | D54 ERlucT glycosylation luciferase reporter, 24 h; percent of 100 nM tunicamycin response | 0.23% of 360,000 active | reporter increase, % at 12.5 µM;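 active means mean luciferase reporter signal, scaled so untreated is 0 and the glycosylation-blocking control 100, at or above a set limit in every replicate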;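 further: luciferase carries N-glycosylation sites so blocking glycosylation raises the light; 0% = median of neutral control wells and 100% = median of 100 nM tunicamycin wells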
PAX8 inh HTS: inhibitors of PAX8 transcriptional activity in RMG-I cells | RMG-I TPO-luciferase reporter, SteadyGlo, 24 h | inhibition, % at 12.6 µM | 1.2% of 360,000 active | AID 652154;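 active means mean replicate inhibition at least 60% with every replicate also reaching 60%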;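 further: luciferase light reporting Pax8 driven TPO promoter activity; plate controls were median of neutral control wells for no effect and mitoxantrone controls for full effect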
LMP1 NFkB inh: Epstein-Barr LMP1 NF-kappaB reporter inhibition; LMP1-induced NF-kappaB luciferase reporter cells, luminescence; inhibition, % at 12.5 µM; 0.69% of 350,000 active; AID 504558; in the data active means inhibition above about 41%;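 further: 0% = neutral control wells and 100% = reference inhibitor control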
Shn3 inh set2: reduces Shn3 3'UTR luciferase signal in osteoblasts | inhibition, % at 12.5 µM | Clone20 osteoblast Shn3 3'UTR firefly luciferase, 24 h | 0.52% of 360,000 active;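 active means mean inhibition of at least 75% with every replicate also reaching 75%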;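 further: 0% = median of neutral control wells and 100% = pilot-screen positive control compound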
* marks the source's active call; other numbers are inactive results; ? = inconclusive; . = no result given; [ ] = another dose, or the depositor's remark.

SMILES | Env fusion inh | NSD2 inh | Glyco luc inh | PAX8 inh HTS | LMP1 NFkB inh | Shn3 inh set2
O=C(c1ccccn1)N1C[C@@H]2[C@H](c3ccccc31)[C@@H](CO)N2C(=O)CC1CC1 | . | . | . | -4.1 | . | .
COc1ccc(C(=O)N/N=C/c2ccc(OC(=O)c3cccs3)cc2)cc1 | . | 1.6 | 2.1 | 100.7* | -5.7 | -19.2
C/C(=N\NC(=O)c1ccccc1NC(=O)c1ccc(Cl)cc1)c1ccncc1 | -131.2 | -2.0 | -6.9 | -21.2 | 54.2* | -45.1
CSC(=N/N=C(\N)c1cnccn1)SC | 9.1 | -1.6 | -1.1 | -11.3 | 42.8* | -15.8
CC(C)C#Cc1cnc2c(c1)C(=O)N([C@@H](C)CO)C[C@H](C)[C@@H](CN(C)C(=O)CCN1CCCCC1)O2 | -3.4[16.7 µM] | . | . | . | . | .
CCOC(=O)C1CCN(C(=O)CCc2c(C)nc3cc(-c4ccccc4)nn3c2C)CC1 | -0.7 | . | 0.1 | -23.9 | 6.2 | 31.7
C[C@H](O)[C@@H]1CN2CCc3c([nH]c4ccc(-c5ccc6c(c5)OCO6)cc34)[C@@H]2C[C@@H]1N(C)C(=O)NC1CCCCC1 | -11.6 | . | 12.6 | 89.6* | -17.2 | 43.1
CC=Cc1ccc2n(c1=O)C[C@H]1[C@H](CO)[C@@H](C(=O)OC)N(CCc3ccccc3)[C@@H]21 (mixture of isomers) | 59.9*[16.7 µM] | . | . | 4.1 | . | .
COc1cc2c(cc1OC)C(c1ccc(-c3ccc(Cl)cc3Cl)o1)=NCC2 | 97.6* | 1.5 | -9.4 | . | 3.7 | 18.2
Cn1c(SCC(=O)NCc2ccc3c(c2)OCO3)nc2scc(-c3cccs3)c2c1=O | 7.3 | . | 4.1 | 7.6 | 10.2 | 5.4
O=C(c1cccs1)N1C[C@H](O)[C@@H](n2cc(C3CC3)nn2)C[C@@H]1c1ccccc1 | 8.8 | . | 0.3 | 97.8* | 5.3 | -0.9
C[C@H]1CN([C@@H](C)CO)C(=O)c2cc(-c3ccccc3F)cnc2O[C@H]1CN(C)C | -18.4[16.7 µM] | . | . | . | . | .
C/C=C/c1ccc([C@H]2[C@@H](CO)N(C(=O)c3cnccn3)C23CN(C(C)=O)C3)cc1 | . | . | . | -5.3 | . | .
CN(C)C(=O)C[C@H]1CC[C@@H]2[C@H](COC[C@@H](O)CN2Cc2nccs2)O1 | 8.0[16.7 µM] | . | . | 1.3 | . | .
COc1ccccc1-c1ccc([C@H]2[C@@H](CO)N3CCCCN(C(=O)c4ccncc4)C[C@H]23)cc1 | . | . | . | -12.3 | . | .
O=C(C1CCCC1)N1CCCCN2[C@H](CO)[C@@H](c3ccc(-c4ccncc4)cc3)[C@H]2C1 | . | . | . | -23.0 | . | .
COC(=O)c1sc2nc(C)cc(C)c2c1N | 18.5 | 0.7 | 3.6 | -30.9 | 2.7 | -9.4
O=C1CN(Cc2ccc(F)cc2)C[C@@H]2[C@H](c3ccc(-c4ccccc4F)cc3)[C@H](CO)N12 | . | . | . | 2.1 | . | .
O=C(Nc1ccc(Cl)cc1)N1CCN(c2ccc3nnc(-c4ccc(F)cc4)n3n2)CC1 | 11.1 | 1.1 | 99.7* | . | -6.5 | 4.6
Cc1[nH]n(-c2cccc3ccccc23)c(=O)c1/C=N/NC(=O)c1cccc([N+](=O)[O-])c1 | 59.2* | -2.7 | 0.2 | -6.9 | -0.1 | 13.1
O=C(Cn1c(=O)n(CC2CCCO2)c(=O)c2ccccc21)c1ccc(Cl)c(Cl)c1 (stereo not drawn) | 58.0* | -2.6 | -0.4 | . | 6.3 | 15.6
Clc1ccccc1C1=Nn2c(nnc2-c2ccncc2)SC1 | 92.0* | 1.0 | -8.7 | . | 55.6* | 0.3
C[C@@H]1[C@@H](Sc2ccccc2)CC(=O)O[C@@H]1c1ccc(-c2ccccc2)cc1 | -17.8 | . | ? | 23.6 | 1.9 | -23.7
COC(=O)c1[nH]c2ccc(C)cc2c1NC(=O)NC1CCCCC1 | . | . | -0.3 | . | 73.3* | 7.7
C[C@@H]1CN([C@H](C)CO)C(=O)c2cc(NS(=O)(=O)c3ccc(Cl)cc3)ccc2O[C@@H](C)CCCCO[C@H]1CN(C)C(=O)C1CCCCC1 | -73.9[16.7 µM] | . | . | 85.4* | . | .
SMILES | Env fusion inh | NSD2 inh | Glyco luc inh | PAX8 inh HTS | LMP1 NFkB inh | Shn3 inh set2
COc1ccc(/C=C(/C#N)C(=O)NC2CCCCC2)cc1Br | -39.9 | 0.8 | 6.6 | . | 14.6 | 18.6
COCC(=O)N1C[C@@H]2[C@H](c3ccccc31)[C@@H](CO)N2Cc1ccccc1F | . | . | . | -4.5 | . | .
Cc1ccccc1OCC(O)CN1CCN(CCN2C(=O)c3cccc4cccc(c34)C2=O)CC1 (stereo not drawn) | -27.2 | 1.9 | 20.2 | 5.1 | 0.1 | 23.9
CC(N)=Nc1ccc([N+](=O)[O-])cc1 | 9.3 | -3.4 | 3.8 | -4.9 | -6.3 | 16.5
COc1ccccc1CCNC(=O)CCSc1nc(-c2ccco2)cc(C(F)(F)F)n1 | . | 2.7 | -5.0 | . | 12.5 | 10.1
Cc1ccsc1-c1nc(CSCC(=O)N2CCN(c3ccccc3)CC2)c(C)o1 | . | . | 0.3 | . | 81.2* | 9.8
COC(=O)[C@@]1(Cc2ccccc2)N=C(c2ccc(OCCCO)cc2)O[C@H]1c1ccccc1CN=[N+]=[N-] | 39.2[16.7 µM] | . | . | 96.3* | . | .
CO[C@H]1CN(C)C(=O)c2cc(NC(=O)C3CCCC3)ccc2OC[C@H](C)N(CCC(F)(F)F)C[C@@H]1C | . | . | . | 14.0 | . | .
OCC1OC(n2ccc3c(SCc4ccccc4)ncnc32)C(O)C1O (stereo not drawn) | -26.8 | -1.6 | 32.0* | -115.2 | -26.1 | -59.2
CCN(CC)C(=O)CNC(=O)c1nn(-c2ccc(OC)c(Cl)c2)c(=O)c2ccccc12 | -1.0 | 29.6 | -1.8 | -6.6 | 7.2 | 9.8
Cn1cccc1C(=O)OCC(=O)NCCc1ccc(S(N)(=O)=O)cc1 | 71.8* | -0.3 | 0.2 | 10.7 | 0.7 | 19.2
Cc1ccc(-n2ncc3c(N4CCCC4)ncnc32)c(C)c1 | -38.5 | 0.5 | -0.3 | -108.7 | -23.9 | -84.3
COc1cccc2c1C(=O)c1c(O)c3c(c(O)c1C2=O)C[C@@](O)(C(=O)CO)C[C@@H]3O[C@H]1C[C@H](N)[C@H](O)[C@H](C)O1 | -339.4 | . | -14.8 | 103.7* | 83.7* | 92.0*
COC(=O)[C@]12C[C@H](CC(=O)NCCC(C)C)C(=O)N(CCC3=CCCCC3)C1=C[C@H](C(C)(C)C)O[C@@H]2C | 58.9* | . | . | 23.8 | . | .
C[C@H]1CN([C@@H](C)CO)C(=O)Cc2cc(NS(=O)(=O)c3ccc(F)cc3)ccc2O[C@@H]1CN(C)C(=O)Nc1ccc(C(F)(F)F)cc1 | 5.4[16.7 µM] | . | . | -2.4 | . | .
Cc1c(NC(=O)C(C)OC(=O)c2sc3ccccc3c2Cl)c(=O)n(-c2ccccc2)n1C (stereo not drawn) | 18.4 | 3.0 | 0.5 | 8.1 | -4.2 | -3.6
C[C@H]1CN([C@@H](C)CO)C(=O)Cc2cc(NC(=O)Nc3ccccc3)ccc2O[C@@H]1CN(C)S(=O)(=O)c1cccs1 | 11.6[16.7 µM] | . | . | -5.0 | . | .
Cc1cccc(C)c1NC(=O)CCCSc1nnc(-c2ccc(F)cc2)n1-c1ccccc1 | 13.9 | -2.1 | -4.2 | 18.3 | 2.0 | 24.4
Cc1ccc(S(=O)(=O)Nc2ccc3c(c2)C(=O)N([C@H](C)CO)C[C@@H](C)[C@H](CN(C)S(=O)(=O)c2ccccc2)OCCCC[C@H](C)O3)cc1 | -11.3[16.7 µM] | . | . | 79.7* | . | .
CCN(CC(=O)Nc1ccc(NC(C)=O)cc1)C(=O)c1cccnc1Sc1ccc(C)c(C)c1 | -23.7 | -1.5 | -3.1 | 18.7 | 41.2* | 1.8
Cc1ccc(S(=O)(=O)N(C)C[C@H]2Oc3ccc(NC(=O)Nc4ccc5c(c4)OCO5)cc3C(=O)N([C@@H](C)CO)C[C@H]2C)cc1 | 0.0[16.7 µM] | . | . | -1.9 | . | .
C[n+]1ccc(/C=N/Nc2nc(Cl)c(C#N)c(Cl)c2Cl)cc1 | 9.9 | 16.8 | 1.6 | 63.1* | -10.9 | -2.3
Cc1cc(C(=O)COC(=O)c2nccnc2N)c(C)n1C | 3.5 | 7.1 | -11.6 | -62.8 | 8.2 | 0.9
C[C@@H]1CN([C@@H](C)CO)S(=O)(=O)c2ccc(C#Cc3ccccc3)cc2O[C@H]1CN(C)C | 13.3[16.7 µM] | . | . | . | . | .
CCC(=O)c1cc2c(C)cc(=O)oc2c(C)c1OC(C)=O | -94.3 | 0.0 | 1.9 | -16.5 | 2.5 | 17.8
COc1ccc(NC(=O)Nc2ccc3c(c2)C(=O)N([C@H](C)CO)C[C@H](C)[C@@H](CN(C)C(=O)Cc2ccccc2)OCCCC[C@@H](C)O3)cc1 | 1.6[16.7 µM] | . | . | -0.8 | . | .
